BAZ2B block – BAZ2B (human) inhibition; AlphaScreen BAZ2B-H3K14Ac peptide displacement; Potency, µM (highest dose often 114 µM), without a hit: top-dose activity change, negative = inhibition, hits mostly inhibitors; Q9UIF8; 4.4% of 360,000 active; further: potency means the concentration at half of the fitted maximal effect; on the % scale 0 is the no-effect control and ±100 the full control effect; nearly all actives have a fitted effect of over 60% in size
Target sequence (Q9UIF8 whole entry, looked up): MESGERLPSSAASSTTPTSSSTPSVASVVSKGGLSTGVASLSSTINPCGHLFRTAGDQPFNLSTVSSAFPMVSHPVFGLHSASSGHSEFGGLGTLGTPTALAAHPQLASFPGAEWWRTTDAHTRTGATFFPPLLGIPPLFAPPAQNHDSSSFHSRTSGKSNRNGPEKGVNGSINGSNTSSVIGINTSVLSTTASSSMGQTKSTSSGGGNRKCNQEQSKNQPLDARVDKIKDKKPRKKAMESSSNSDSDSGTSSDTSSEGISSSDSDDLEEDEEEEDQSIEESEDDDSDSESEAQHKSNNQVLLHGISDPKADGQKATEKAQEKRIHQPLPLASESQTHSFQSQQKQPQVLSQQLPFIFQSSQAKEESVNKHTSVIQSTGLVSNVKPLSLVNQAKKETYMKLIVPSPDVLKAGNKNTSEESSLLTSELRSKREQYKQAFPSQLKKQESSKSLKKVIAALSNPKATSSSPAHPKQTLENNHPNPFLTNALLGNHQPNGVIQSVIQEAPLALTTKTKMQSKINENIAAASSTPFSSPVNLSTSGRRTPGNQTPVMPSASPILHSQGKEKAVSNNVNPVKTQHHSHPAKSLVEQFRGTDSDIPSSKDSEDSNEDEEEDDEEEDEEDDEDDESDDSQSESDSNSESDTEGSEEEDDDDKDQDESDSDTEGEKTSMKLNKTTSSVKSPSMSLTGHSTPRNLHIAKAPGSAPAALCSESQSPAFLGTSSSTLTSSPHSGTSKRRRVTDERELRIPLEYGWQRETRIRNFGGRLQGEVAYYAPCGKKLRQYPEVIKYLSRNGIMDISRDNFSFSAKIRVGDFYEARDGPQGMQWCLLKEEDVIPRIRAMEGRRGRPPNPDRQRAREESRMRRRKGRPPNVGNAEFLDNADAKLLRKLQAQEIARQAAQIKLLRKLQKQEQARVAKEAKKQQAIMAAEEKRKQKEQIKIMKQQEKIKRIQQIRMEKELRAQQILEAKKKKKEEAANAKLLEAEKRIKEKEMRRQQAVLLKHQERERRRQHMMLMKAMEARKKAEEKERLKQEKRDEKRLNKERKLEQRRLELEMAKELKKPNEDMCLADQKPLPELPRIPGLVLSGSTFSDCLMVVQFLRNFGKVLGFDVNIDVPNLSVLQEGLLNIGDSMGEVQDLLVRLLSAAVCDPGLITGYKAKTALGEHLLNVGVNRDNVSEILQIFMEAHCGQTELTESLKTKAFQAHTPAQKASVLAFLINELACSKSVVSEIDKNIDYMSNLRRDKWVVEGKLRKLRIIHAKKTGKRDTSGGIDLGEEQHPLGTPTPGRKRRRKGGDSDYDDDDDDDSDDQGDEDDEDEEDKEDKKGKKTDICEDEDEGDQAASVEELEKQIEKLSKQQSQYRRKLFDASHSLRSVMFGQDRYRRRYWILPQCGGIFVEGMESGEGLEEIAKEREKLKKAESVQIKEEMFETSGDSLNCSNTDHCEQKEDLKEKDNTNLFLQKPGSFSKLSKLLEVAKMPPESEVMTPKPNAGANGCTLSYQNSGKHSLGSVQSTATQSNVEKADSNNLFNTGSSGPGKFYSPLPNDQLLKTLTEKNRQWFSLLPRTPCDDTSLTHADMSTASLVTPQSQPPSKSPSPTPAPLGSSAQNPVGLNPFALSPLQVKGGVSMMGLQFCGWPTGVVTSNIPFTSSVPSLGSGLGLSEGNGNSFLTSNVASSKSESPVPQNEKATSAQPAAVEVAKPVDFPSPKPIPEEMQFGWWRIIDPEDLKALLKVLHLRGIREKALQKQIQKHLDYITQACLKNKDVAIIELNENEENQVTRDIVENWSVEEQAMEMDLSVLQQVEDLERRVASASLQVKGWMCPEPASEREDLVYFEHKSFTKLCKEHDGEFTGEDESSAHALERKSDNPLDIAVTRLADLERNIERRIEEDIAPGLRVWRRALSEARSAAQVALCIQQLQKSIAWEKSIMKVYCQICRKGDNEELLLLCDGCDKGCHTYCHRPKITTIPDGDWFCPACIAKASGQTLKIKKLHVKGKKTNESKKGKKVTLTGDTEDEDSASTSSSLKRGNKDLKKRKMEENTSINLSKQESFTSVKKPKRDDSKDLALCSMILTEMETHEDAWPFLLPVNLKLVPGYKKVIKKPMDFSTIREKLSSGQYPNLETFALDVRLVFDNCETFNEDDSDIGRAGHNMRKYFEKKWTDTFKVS
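Compounds, titrated to a top concentration of 110 uM, were incubated 30 min at room temperature with preformed BAZ2B/acetyl-K14 H3 peptide complex (50 nM each). Proximity signal was measured by AlphaScreen after 20 min with beads.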
JMJD2A Tudor inh – JMJD2A Tudor domain (human) inhibition; O75164; AlphaScreen JMJD2A-Tudor / H3K4me3 peptide binding; Potency, µM (series often up to 114 µM), for inactives: at the top dose activity change, negative = inhibition, hits mostly inhibitors; 4.4% of 390,000 active; further: potency means the concentration at half of the fitted maximal effect; on the % scale 0 is the no-effect control and ±100 the full control effect; nearly all actives have a fitted effect of over 50% in size
PI5P4K alpha inh – blocks human PI5P4K alpha kinase activity; PI5P4Kalpha enzyme, ADP-Glo luminescence, 60 min; stronger effect = lower value; AID 652105; max response, %; 1.2% of 330,000 active; P48426; active means max response of -50% or lower; inconclusive means between -30% and -50%; inactive means -30% or higher; further: value at the top dose of about 77 µM; on the % scale 0 is the no-effect control and ±100 the full control effect
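Compounds were pin-transferred onto PI5P4Kalpha and substrate in HEPES pH 7.4 buffer with EGTA, CHAPS and 5% DMSO. ATP (5 microM final) started the reaction, which ran 60 minutes at room temperature before ADP-Glo detection.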
GCN5L2 inh – blocks human GCN5L2 histone acetyltransferase; Q92830; GCN5L2 HAT assay, ThioGlo1 CoA-SH fluorescence; Potency, µM (series often up to 58.9 µM), for inactives: at the top dose activity change, negative = inhibition, usual class: inhibitors; 0.21% of 390,000 active; AID 504327; further: potency means the concentration at half of the fitted maximal effect; on the % scale 0 is the no-effect control and ±100 the full control effect
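Fluorescence readout, Ex340nm/Em540nm: ThioGlo1 (50uM final) reacts with free CoA thiol released as 20nM GCN5L2 acetylates H3(1-25) peptide (75uM) using acetyl-CoA (70uM). Compound and enzyme sat 15 min beforehand; 20 min room-temperature reaction.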
PLK1 PBD inh – blocks phosphopeptide binding to human PLK1 polo-box domain; P53350; Potency, µM, for the others: max response, negative = inhibition, most hits filed as inhibitors; 2.8% of 360,000 active; Plk1 PBD binding of FITC phosphopeptide, fluorescence polarization; AID 720504; further: potency means the concentration at half of the fitted maximal effect; series mostly up to about 57 µM; on the % scale 0 is the no-effect control and ±100 the full control effect; nearly all actives have a fitted effect of over 65% in size
HP1b chromo inh – inhibitors of HP1-beta chromodomain binding to methylated histone tails. P83916. AlphaScreen HP1-beta / biotin-H3K9me3 peptide binding. Potency, µM (titrated, usually from 114 µM), without a hit: at the top dose activity change, negative = inhibition, hits mostly inhibitors. 0.56% of 390,000 active; further: potency means the concentration at half of the fitted maximal effect; nearly all actives have a fitted effect of over 70% in size
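Compound inhibition of the preformed complex between 50 nM HP1-beta and 50 nM biotinylated H3K9me3 peptide was read by AlphaScreen. Buffer was PBS pH 7.4 with 0.01% Tween-20. Incubations ran 30 min at room temperature, with 10 ug/mL donor/acceptor beads.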
* hit, by the source's call; [ ] = dose if it differs, or a comment. Shown are actives, neighbours in structure and some others; about 7% of the full set was active somewhere. Unless noted, the call rests on the fitted dose curve; in most records, active means well fitted curve in the direction sought with a large enough effect; inconclusive means small, poorly fitted or top-dose-only effect, or another doubt; inactive means no such curve, though single readings can be large; an effect the other way counts as inactive or inconclusive.

For CCOc1ccc(S(=O)(=O)N(CC(=O)N/N=C/c2ccc(-c3ccc([N+](=O)[O-])cc3)o2)c2ccccc2)cc1 the results were BAZ2B block 22µM*, JMJD2A Tudor inh 28µM*, PI5P4K alpha inh -67*, GCN5L2 inh inconclusive, PLK1 PBD inh -10% and HP1b chromo inh -21%.
`Cn1c(=O)[nH]c(=O)c2c1nc(N1CCCC1)n2CC(O)COc1ccccc1` (stereo unspecified) gave BAZ2B block 9%, JMJD2A Tudor inh -16%, PI5P4K alpha inh -3, GCN5L2 inh -4%, PLK1 PBD inh -11% and HP1b chromo inh 18%.
Screening C=CCN1C(=O)C(O)(CC(=O)c2ccc(OC)cc2OC)c2cc(Br)ccc21 (stereo unspecified) returned BAZ2B block 2%, JMJD2A Tudor inh -27%[11.4 µM], PI5P4K alpha inh inconclusive, GCN5L2 inh -5%, PLK1 PBD inh 8.4µM* and HP1b chromo inh -10%.
Cc1ccc2c(=O)cc(C(=O)Nc3ccc(S(=O)(=O)N4CCCCC4C)cc3)oc2c1C (stereo unspecified) was read as BAZ2B block -16%, JMJD2A Tudor inh -14%, GCN5L2 inh -4% and HP1b chromo inh 23%.
Screening O=C(CCN1CCN(S(=O)(=O)c2cccc([N+](=O)[O-])c2)CC1)Nc1ccccc1F returned BAZ2B block -34%, JMJD2A Tudor inh inconclusive, PI5P4K alpha inh -13, GCN5L2 inh -5%, PLK1 PBD inh 27µM* and HP1b chromo inh -18%.
`COc1ccccc1N1CCN(Cc2nc3ccccc3[nH]2)CC1` gave BAZ2B block -8%, JMJD2A Tudor inh -13%, PI5P4K alpha inh -7, GCN5L2 inh 0%, PLK1 PBD inh -5% and HP1b chromo inh 28%.
COC(Cn1c2c(c3cc(C)ccc31)CCCC2NCc1ccccc1)OC (stereo unspecified) was read as BAZ2B block 40µM*, JMJD2A Tudor inh inconclusive, PI5P4K alpha inh 1, GCN5L2 inh -3%, PLK1 PBD inh -17% and HP1b chromo inh 4%.
For COc1cc(/C=C2\SC(=O)N(Cc3ccc(F)cc3)C2=O)cc([N+](=O)[O-])c1O the results were BAZ2B block 8.9µM*, JMJD2A Tudor inh 28µM*, PI5P4K alpha inh inconclusive, GCN5L2 inh -1%, PLK1 PBD inh 27µM* and HP1b chromo inh 16µM*.
`Cc1ccc(NC(=O)N2CC3CCCN3c3ccccc32)cc1Cl` (stereo unspecified) gave BAZ2B block 28µM*, JMJD2A Tudor inh 40µM*, GCN5L2 inh 3% and HP1b chromo inh inconclusive.
`CC(C)(C)OC(=O)N/N=C/c1cc(N=Nc2ccccc2)ccc1O` gave BAZ2B block inconclusive, JMJD2A Tudor inh inconclusive, PI5P4K alpha inh -2, GCN5L2 inh 20%, PLK1 PBD inh -6% and HP1b chromo inh -25%.
Screening COc1ccc(N2CC(O)=C(c3n(C)c4ccccc4[n+]3C)C2=N)cc1 returned BAZ2B block 10%, JMJD2A Tudor inh -13%[11.4 µM], PI5P4K alpha inh -19, GCN5L2 inh -6%, PLK1 PBD inh 27µM* and HP1b chromo inh -1%.
Screening COc1cc(C(=O)N2CCN(Cc3ccccc3C(F)(F)F)CC2)cc(OC)c1OC returned BAZ2B block 32µM*, JMJD2A Tudor inh 20µM*, PI5P4K alpha inh -12, GCN5L2 inh 3%, PLK1 PBD inh -2% and HP1b chromo inh inconclusive.
`C=CCNC(=O)C1CC(=O)N(c2ccc(Br)cc2)C1` (stereo unspecified) gave BAZ2B block 0%, JMJD2A Tudor inh 3%, PI5P4K alpha inh -5, GCN5L2 inh 1%, PLK1 PBD inh -1% and HP1b chromo inh 58%.
CCOc1cc(N2CCOCC2)c(OCC)cc1NC(=O)c1cccc(N(C)C)c1 was read as BAZ2B block 40µM*, JMJD2A Tudor inh inconclusive, PI5P4K alpha inh 8, GCN5L2 inh -6%, PLK1 PBD inh 4% and HP1b chromo inh inconclusive.
`CC(=O)c1cccc(NC(=O)Cn2c(=O)oc3cc(S(=O)(=O)NC4CCCC4)ccc32)c1` gave BAZ2B block -1%, JMJD2A Tudor inh 0%, GCN5L2 inh 2% and HP1b chromo inh 48%.
Screening Cc1cc(NC(=O)c2ccc(Br)o2)cc(-c2nc3ccccc3o2)c1O returned BAZ2B block 10%, JMJD2A Tudor inh -5%, GCN5L2 inh inconclusive and HP1b chromo inh 89%.
`Cc1ccc(-n2cc(CNCCn3nc(C)cc3C)c(-c3ccc(F)cc3)n2)cc1` gave BAZ2B block -12%, JMJD2A Tudor inh -27%, PI5P4K alpha inh 1, GCN5L2 inh 0%, PLK1 PBD inh -15% and HP1b chromo inh 29%.
Screening COc1cc(CN2CCc3c([nH]c4ccccc34)C2)cc(OC)c1 returned BAZ2B block 35µM*, JMJD2A Tudor inh 7.9µM*, PI5P4K alpha inh -13, GCN5L2 inh 1%, PLK1 PBD inh 8.4µM* and HP1b chromo inh inconclusive.
For CCN1CCN(C(=S)c2ccc(O)cc2)CC1 the results were BAZ2B block -28%, JMJD2A Tudor inh -9%, PI5P4K alpha inh inconclusive, GCN5L2 inh 14%, PLK1 PBD inh 4.7µM* and HP1b chromo inh -10%.
Screening CCNC(=O)C1(C)CCCN(C(=O)c2csc3ccccc23)C1 (stereo unspecified) returned PI5P4K alpha inh 2 and PLK1 PBD inh -8%.
Screening O=c1c2ccccc2nc(-c2ccccc2O)n1Cc1ccccc1 returned JMJD2A Tudor inh 79µM*.
Screening CCOC(=O)c1c(-c2ccc(OC)cc2)csc1NC(=O)CCN1C(=O)c2ccccc2C1=O returned BAZ2B block -18%, JMJD2A Tudor inh -33%, GCN5L2 inh -14%, PLK1 PBD inh 11µM* and HP1b chromo inh -32%.
`CCOC(=O)c1c(NC(=O)C2CCCO2)sc(C(N)=O)c1C` (stereo unspecified) gave BAZ2B block -33%, JMJD2A Tudor inh -14%, PI5P4K alpha inh -11, GCN5L2 inh -3%, PLK1 PBD inh -19% and HP1b chromo inh 21%.
For O=C(c1cccs1)N1CCN(c2cccc(Cl)c2)CC1 the results were BAZ2B block -2%, JMJD2A Tudor inh 1%, PI5P4K alpha inh 0, GCN5L2 inh 1%, PLK1 PBD inh -9% and HP1b chromo inh 41%.
For CC(C)Cc1cc(C(=O)N2CCC(N3CCC(C(=O)N4CCOCC4)CC3)CC2)n[nH]1 the results were BAZ2B block 30%, JMJD2A Tudor inh -5%, PI5P4K alpha inh -2, GCN5L2 inh 3%, PLK1 PBD inh -17% and HP1b chromo inh 29%.
For COc1ccc(C2CC(=O)c3c([nH]c(C(=O)OCc4ccccc4)c3C)C2)cc1 (stereo unspecified) the results were BAZ2B block -12%, JMJD2A Tudor inh -36%, GCN5L2 inh 4% and HP1b chromo inh 24%.

Source: PubChem (National Center for Advancing Translational Sciences (NCATS))
